Paper PMC7862700, “An all-to-all approach to the identification of sequence-specific readers for epigenetic DNA modifications on cytosine”

What was measured:
Assay in all cases: DAPPL (digital affinity profiling via proximity ligation, sequencing); 10 mM Tris-HCl pH 7.5, 50 mM NaCl, 1 mM DTT, 4% glycerol, room temperature, 30 min; GST-TFs on glutathione beads, 16-mer random dsDNA library, 0.1% formaldehyde crosslink after washing; high values mean tight binding
FEV = molecular target: T1, FEV (Homo sapiens, UniProt Q99581 1-238); conditions: protein: recombinant; tags: N-terminal GST; dsDNA, one strand shown
T1 sequence: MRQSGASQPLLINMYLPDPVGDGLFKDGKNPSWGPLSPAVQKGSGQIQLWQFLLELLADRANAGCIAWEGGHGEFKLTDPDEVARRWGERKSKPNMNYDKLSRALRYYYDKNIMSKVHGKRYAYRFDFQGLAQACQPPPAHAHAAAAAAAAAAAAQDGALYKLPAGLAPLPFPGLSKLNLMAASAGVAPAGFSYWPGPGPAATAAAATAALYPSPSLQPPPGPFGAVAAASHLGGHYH
Method in brief: (§1)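 Human transcription factors carrying a GST fusion were produced in yeast, bound to glutathione beads, tagged with DNA barcodes and pooled together with a tag-only sample. Each pool was held with 200 nmole of a random double-stranded 16-mer DNA library in Tris/NaCl/DTT/glycerol buffer for 30 min at room temperature, then washed, crosslinked in 0.1% formaldehyde, proximity-ligated with BsaI/T4 ligase (1 h, 37 °C), PCR-amplified and sequenced on an Illumina NextSeq500. Binding signal is the read frequency of each hexamer for a given factor divided by its frequency in the tag-only sample.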

ETV5 = ETV5 (Homo sapiens, UniProt P41161 1-510); conditions: protein: recombinant; tags: N-terminal GST; dsDNA, one strand shown
Sequence of ETV5 (P41161 whole entry): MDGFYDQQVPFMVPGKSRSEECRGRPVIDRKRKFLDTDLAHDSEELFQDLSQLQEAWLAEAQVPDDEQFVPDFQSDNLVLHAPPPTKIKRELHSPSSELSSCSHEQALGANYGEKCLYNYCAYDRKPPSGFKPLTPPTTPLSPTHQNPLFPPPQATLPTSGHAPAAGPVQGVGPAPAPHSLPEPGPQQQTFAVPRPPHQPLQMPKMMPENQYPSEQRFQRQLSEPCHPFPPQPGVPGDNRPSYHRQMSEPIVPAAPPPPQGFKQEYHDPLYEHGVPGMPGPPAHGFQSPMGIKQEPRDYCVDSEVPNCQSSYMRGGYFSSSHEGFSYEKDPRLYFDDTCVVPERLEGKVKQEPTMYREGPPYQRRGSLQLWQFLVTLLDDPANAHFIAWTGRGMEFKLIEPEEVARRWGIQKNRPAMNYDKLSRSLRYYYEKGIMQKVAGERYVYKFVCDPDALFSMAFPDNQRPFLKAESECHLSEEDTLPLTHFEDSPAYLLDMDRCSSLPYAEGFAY
Method in brief: as §1

HSF1 = HSF1 (Homo sapiens, UniProt Q00613 1-529); conditions: protein: recombinant; tags: N-terminal GST; chain copies: 3; dsDNA, one strand shown
Sequence of HSF1 (Q00613 whole entry): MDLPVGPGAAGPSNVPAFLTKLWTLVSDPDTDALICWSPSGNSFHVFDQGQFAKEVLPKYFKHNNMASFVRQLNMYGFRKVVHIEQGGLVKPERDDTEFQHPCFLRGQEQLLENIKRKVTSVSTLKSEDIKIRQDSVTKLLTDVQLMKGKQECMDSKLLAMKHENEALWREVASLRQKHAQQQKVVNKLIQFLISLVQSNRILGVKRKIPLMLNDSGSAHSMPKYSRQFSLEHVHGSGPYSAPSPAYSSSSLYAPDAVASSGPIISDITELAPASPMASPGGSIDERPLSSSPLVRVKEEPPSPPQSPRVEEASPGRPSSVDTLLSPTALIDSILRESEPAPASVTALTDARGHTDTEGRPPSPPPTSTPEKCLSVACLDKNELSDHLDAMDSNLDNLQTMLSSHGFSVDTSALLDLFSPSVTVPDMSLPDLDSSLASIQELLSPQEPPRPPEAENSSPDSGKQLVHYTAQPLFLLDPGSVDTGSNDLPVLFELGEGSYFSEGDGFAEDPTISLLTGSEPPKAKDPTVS
Method in brief: as §1

SPIC = molecular target: T2, SPIC (Homo sapiens, UniProt Q8N5J4 1-248); conditions: protein: recombinant; tags: N-terminal GST; dsDNA, one strand shown
T2 sequence: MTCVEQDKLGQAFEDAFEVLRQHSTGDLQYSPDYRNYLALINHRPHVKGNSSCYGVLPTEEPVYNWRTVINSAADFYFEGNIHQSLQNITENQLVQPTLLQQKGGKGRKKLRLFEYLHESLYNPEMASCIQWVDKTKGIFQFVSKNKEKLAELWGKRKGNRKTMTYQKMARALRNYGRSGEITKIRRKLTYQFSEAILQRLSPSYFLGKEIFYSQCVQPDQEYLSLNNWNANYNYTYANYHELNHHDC
Method in brief: as §1

ELF4 = ELF4 (Homo sapiens, UniProt Q99607 1-663); conditions: protein: recombinant; tags: N-terminal GST; dsDNA, one strand shown
Sequence of ELF4 (Q99607 whole entry): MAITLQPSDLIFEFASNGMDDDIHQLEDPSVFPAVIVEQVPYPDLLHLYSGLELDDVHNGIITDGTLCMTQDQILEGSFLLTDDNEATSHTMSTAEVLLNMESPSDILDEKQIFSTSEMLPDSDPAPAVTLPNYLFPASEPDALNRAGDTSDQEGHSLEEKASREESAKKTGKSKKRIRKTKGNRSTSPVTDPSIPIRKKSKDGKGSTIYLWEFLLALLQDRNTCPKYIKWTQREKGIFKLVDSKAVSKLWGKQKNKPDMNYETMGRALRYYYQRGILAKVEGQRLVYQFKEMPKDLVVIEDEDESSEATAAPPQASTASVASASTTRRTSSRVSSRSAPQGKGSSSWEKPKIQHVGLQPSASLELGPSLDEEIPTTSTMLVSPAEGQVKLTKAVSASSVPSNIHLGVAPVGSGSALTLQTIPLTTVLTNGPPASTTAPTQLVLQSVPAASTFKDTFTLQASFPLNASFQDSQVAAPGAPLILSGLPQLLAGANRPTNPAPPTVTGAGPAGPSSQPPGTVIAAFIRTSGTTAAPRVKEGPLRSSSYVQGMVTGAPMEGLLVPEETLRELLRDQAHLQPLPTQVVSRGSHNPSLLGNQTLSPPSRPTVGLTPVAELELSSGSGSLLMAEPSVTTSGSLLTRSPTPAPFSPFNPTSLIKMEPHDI
Method in brief: as §1

ELK4 = molecular target: T3, ELK4 (Homo sapiens, UniProt P28324-2 1-405); conditions: protein: recombinant; tags: N-terminal GST; dsDNA, one strand shown
T3 sequence: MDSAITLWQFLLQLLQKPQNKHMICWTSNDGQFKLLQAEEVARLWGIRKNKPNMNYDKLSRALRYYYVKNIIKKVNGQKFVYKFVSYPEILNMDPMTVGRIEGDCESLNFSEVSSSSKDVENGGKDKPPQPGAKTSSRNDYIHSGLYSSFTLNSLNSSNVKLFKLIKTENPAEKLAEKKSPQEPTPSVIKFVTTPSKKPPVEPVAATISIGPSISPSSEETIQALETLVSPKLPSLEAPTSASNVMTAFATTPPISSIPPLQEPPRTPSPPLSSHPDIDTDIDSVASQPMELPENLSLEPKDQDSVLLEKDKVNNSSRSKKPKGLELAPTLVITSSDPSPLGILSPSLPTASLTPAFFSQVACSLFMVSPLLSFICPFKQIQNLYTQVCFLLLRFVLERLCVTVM
Method in brief: as §1

ETV2 = molecular target: T4, ETV2 (Homo sapiens, UniProt O00321 1-342); conditions: protein: recombinant; tags: N-terminal GST; dsDNA, one strand shown
T4 sequence: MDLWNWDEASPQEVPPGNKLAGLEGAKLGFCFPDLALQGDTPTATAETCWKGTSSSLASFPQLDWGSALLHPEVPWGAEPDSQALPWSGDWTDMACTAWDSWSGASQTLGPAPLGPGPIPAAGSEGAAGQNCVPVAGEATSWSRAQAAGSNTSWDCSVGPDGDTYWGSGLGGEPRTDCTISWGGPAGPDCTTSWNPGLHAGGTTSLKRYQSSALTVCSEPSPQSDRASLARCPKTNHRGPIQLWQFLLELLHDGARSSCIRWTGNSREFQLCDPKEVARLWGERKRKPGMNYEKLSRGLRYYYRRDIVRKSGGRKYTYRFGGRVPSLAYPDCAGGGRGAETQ
Method in brief: as §1

ELF3 = molecular target: T5, ELF3 (Homo sapiens, UniProt P78545 1-371); conditions: protein: recombinant; tags: N-terminal GST; dsDNA, one strand shown
T5 sequence: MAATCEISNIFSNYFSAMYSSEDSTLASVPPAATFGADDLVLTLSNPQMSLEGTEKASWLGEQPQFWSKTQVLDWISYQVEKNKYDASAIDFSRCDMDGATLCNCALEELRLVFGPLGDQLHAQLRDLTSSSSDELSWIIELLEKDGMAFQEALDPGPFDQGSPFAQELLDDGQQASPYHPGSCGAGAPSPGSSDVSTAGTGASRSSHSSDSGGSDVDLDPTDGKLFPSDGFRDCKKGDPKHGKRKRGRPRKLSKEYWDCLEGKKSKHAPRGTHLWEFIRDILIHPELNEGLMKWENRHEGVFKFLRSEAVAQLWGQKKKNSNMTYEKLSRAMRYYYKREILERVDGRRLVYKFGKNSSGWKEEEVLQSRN
Method in brief: as §1

CRX = CRX (Homo sapiens, UniProt O43186 1-299); conditions: protein: recombinant; tags: N-terminal GST; dsDNA, one strand shown
Sequence of CRX (O43186 whole entry): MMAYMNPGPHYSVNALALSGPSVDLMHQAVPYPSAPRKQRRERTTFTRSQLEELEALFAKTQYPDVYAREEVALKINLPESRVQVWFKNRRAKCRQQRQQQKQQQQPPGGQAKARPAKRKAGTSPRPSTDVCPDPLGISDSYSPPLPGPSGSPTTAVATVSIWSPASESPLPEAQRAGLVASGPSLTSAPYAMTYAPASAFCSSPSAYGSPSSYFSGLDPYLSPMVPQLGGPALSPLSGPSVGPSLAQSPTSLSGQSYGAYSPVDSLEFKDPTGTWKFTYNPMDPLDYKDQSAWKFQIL
Method in brief: as §1

ETV1 = ETV1 (Homo sapiens, UniProt P50549 1-477); conditions: protein: recombinant; tags: N-terminal GST; dsDNA, one strand shown
Sequence of ETV1 (P50549 whole entry): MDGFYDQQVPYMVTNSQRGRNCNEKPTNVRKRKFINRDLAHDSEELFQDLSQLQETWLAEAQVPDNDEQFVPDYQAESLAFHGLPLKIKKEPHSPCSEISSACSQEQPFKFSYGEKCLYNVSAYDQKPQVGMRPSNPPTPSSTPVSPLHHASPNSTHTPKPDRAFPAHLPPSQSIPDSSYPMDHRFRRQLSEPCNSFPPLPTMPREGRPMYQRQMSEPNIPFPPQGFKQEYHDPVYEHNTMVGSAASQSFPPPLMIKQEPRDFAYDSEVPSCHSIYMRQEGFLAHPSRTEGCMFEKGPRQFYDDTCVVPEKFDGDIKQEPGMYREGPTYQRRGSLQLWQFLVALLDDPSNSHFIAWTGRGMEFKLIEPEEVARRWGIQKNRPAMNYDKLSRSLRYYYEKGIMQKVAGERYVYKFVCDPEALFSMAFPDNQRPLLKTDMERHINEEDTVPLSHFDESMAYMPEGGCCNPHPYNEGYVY
Method in brief: as §1

Sequence | binding signal (FEV) | binding signal (ETV5) | binding signal (HSF1) | binding signal (SPIC) | binding signal (ELF4) | binding signal (ELK4) | binding signal (ETV2) | binding signal (ELF3) | binding signal (CRX) | binding signal (ETV1)
CTGAAT | 1.32 fold enrichment (6-mer frequency, TF over GST control) | 1.29 fold enrichment (6-mer frequency, TF over GST control) | 1.37 fold enrichment (6-mer frequency, TF over GST control) | 1.29 fold enrichment (6-mer frequency, TF over GST control) | 1.29 fold enrichment (6-mer frequency, TF over GST control) | 1.31 fold enrichment (6-mer frequency, TF over GST control) | 1.5 fold enrichment (6-mer frequency, TF over GST control) | 1.15 fold enrichment (6-mer frequency, TF over GST control) | 1.34 fold enrichment (6-mer frequency, TF over GST control) | 1.36 fold enrichment (6-mer frequency, TF over GST control)
CGATCT | 1.32 fold enrichment (6-mer frequency, TF over GST control) | 1.36 fold enrichment (6-mer frequency, TF over GST control) | 1.54 fold enrichment (6-mer frequency, TF over GST control) | 1.46 fold enrichment (6-mer frequency, TF over GST control) | 1.37 fold enrichment (6-mer frequency, TF over GST control) | 1.38 fold enrichment (6-mer frequency, TF over GST control) | 1.27 fold enrichment (6-mer frequency, TF over GST control) | 1.41 fold enrichment (6-mer frequency, TF over GST control) | 1.52 fold enrichment (6-mer frequency, TF over GST control) | 1.24 fold enrichment (6-mer frequency, TF over GST control)
TCCGAT | 1.41 fold enrichment (6-mer frequency, TF over GST control) | 1.3 fold enrichment (6-mer frequency, TF over GST control) | 1.42 fold enrichment (6-mer frequency, TF over GST control) | 1.25 fold enrichment (6-mer frequency, TF over GST control) | 1.22 fold enrichment (6-mer frequency, TF over GST control) | 1.25 fold enrichment (6-mer frequency, TF over GST control) | 1.15 fold enrichment (6-mer frequency, TF over GST control) | 1.23 fold enrichment (6-mer frequency, TF over GST control) | 1.94 fold enrichment (6-mer frequency, TF over GST control) | 1.3 fold enrichment (6-mer frequency, TF over GST control)
GGTCTC | 2.46 fold enrichment (6-mer frequency, TF over GST control) | 2.46 fold enrichment (6-mer frequency, TF over GST control) | 1.44 fold enrichment (6-mer frequency, TF over GST control) | 2.4 fold enrichment (6-mer frequency, TF over GST control) | 2.51 fold enrichment (6-mer frequency, TF over GST control) | 2.64 fold enrichment (6-mer frequency, TF over GST control) | 2.18 fold enrichment (6-mer frequency, TF over GST control) | 2.29 fold enrichment (6-mer frequency, TF over GST control) | 1.48 fold enrichment (6-mer frequency, TF over GST control) | 2.58 fold enrichment (6-mer frequency, TF over GST control)
ATGGTA | 1.17 fold enrichment (6-mer frequency, TF over GST control) | 1.43 fold enrichment (6-mer frequency, TF over GST control) | 1.21 fold enrichment (6-mer frequency, TF over GST control) | 1.31 fold enrichment (6-mer frequency, TF over GST control) | 1.31 fold enrichment (6-mer frequency, TF over GST control) | 1.49 fold enrichment (6-mer frequency, TF over GST control) | 1.45 fold enrichment (6-mer frequency, TF over GST control) | 1.48 fold enrichment (6-mer frequency, TF over GST control) | 1.33 fold enrichment (6-mer frequency, TF over GST control) | 1.47 fold enrichment (6-mer frequency, TF over GST control)
CTTGGG | 1.23 fold enrichment (6-mer frequency, TF over GST control) | 1.26 fold enrichment (6-mer frequency, TF over GST control) | 1.12 fold enrichment (6-mer frequency, TF over GST control) | 1.31 fold enrichment (6-mer frequency, TF over GST control) | 1.21 fold enrichment (6-mer frequency, TF over GST control) | 1.32 fold enrichment (6-mer frequency, TF over GST control) | 1.15 fold enrichment (6-mer frequency, TF over GST control) | 1.23 fold enrichment (6-mer frequency, TF over GST control) | 1.13 fold enrichment (6-mer frequency, TF over GST control) | 1.38 fold enrichment (6-mer frequency, TF over GST control)
AAGTAC | 1.52 fold enrichment (6-mer frequency, TF over GST control) | 1.59 fold enrichment (6-mer frequency, TF over GST control) | 1.29 fold enrichment (6-mer frequency, TF over GST control) | 1.58 fold enrichment (6-mer frequency, TF over GST control) | 1.5 fold enrichment (6-mer frequency, TF over GST control) | 1.32 fold enrichment (6-mer frequency, TF over GST control) | 1.41 fold enrichment (6-mer frequency, TF over GST control) | 1.68 fold enrichment (6-mer frequency, TF over GST control) | 1.34 fold enrichment (6-mer frequency, TF over GST control) | 1.49 fold enrichment (6-mer frequency, TF over GST control)
